# Results: PubChem BioAssay (NCATS)
# Records with an inconclusive call do not appear. Entries that show only a call come without a potency. Values without a mark were called inactive. The source made the active and inactive calls. Calls follow the shape of the dose curve; as a rule, active = well fitted curve in the direction sought with a large enough effect; inconclusive = small, poorly fitted or top-dose-only effect, or another doubt; inactive = no such curve, though single readings can be large; an effect the other way counts as inactive or inconclusive. Where a SMILES comes first, the peptide text is derived from it. The star is where a group is joined. Cbz = O=C(OCc1ccccc1)*; CH2F = FC*
# Experiments:
# [1] = P-glycoprotein substrates identified in KB-3-1 adenocarcinoma cell line, qHTS therapeutic library screen (AID 1346986); also: nearly all actives have a fitted effect of over 60% in size
# How it was run: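 KB-3-1 parental and colchicine-selected P-gp-overexpressing KB-8-5-11 cells (colchicine omitted during assay), 500 cells/well, dosed in dose-response for 72 h at 37 °C; CellTiter-Glo luminescence. Cytotoxic: curve class -1.1 to -2.4, max response >50%, AC50 < 10 uM.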
# [2] = P-glycoprotein substrates identified in KB-8-5-11 adenocarcinoma cell line, qHTS therapeutic library screen (AID 1346987); also: nearly all actives have a fitted effect of over 65% in size; as to activity change, negative = cytotoxicity: series mostly up to about 44 µM
# How it was run: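 Steps: plate 500 KB-8-5-11 cells/well in DMEM + 10% FCS (colchicine removed); pin compounds in dose-response; incubate 72 h, 37 degree C, 5% CO2; add CellTiter-Glo, 5 min; read luminescence.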
smiles,measurement,setting,value
Cn1cc(CCn2cnc(-c3cnn(C)c3)c2-c2ccc(C#N)cc2)cn1,Potency,[1],inactive
same,Potency,[2],inactive
CCC(C)/C=C(C)/C=C/C1=CC2=C(Cl)C(=O)C(C)(OC(C)=O)C(=O)C2=CN1C(CCC(=O)O)C(=O)O (configuration not stated),Potency,[1],inactive
same,Potency,[2],inactive
COC(=O)CC[C@H](NC(=O)[C@H](CC(C)C)NC(=O)OCc1ccccc1)C(=O)N[C@@H](Cc1cnc[nH]1)C(=O)N[C@@H](CC(=O)OC)C(=O)CF (Cbz-LE(OMe)HD(OMe)-CH2F),outcome,[1],inactive [at 9.29 µM]
same,"activity change, negative = cytotoxicity",[2],6.58% [at 9.29 µM]
CC1(C(=O)O)CC[C@]2(C(=O)OC3OC(CO)C(O)C(O)C3O)CC[C@]3(C)C(=CCC4[C@@]5(C)CC[C@H](OC6OCC(O)C(O)C6OC6OC(CO)C(O)C(O)C6O)C(C)(C)C5CC[C@]43C)C2C1 (some centres not stated),outcome,[1],inactive [at 9.29 µM]
same,outcome,[2],inactive [at 9.29 µM]
CC(C)C1(O)NC(=O)C(CC2(O)c3ccccc3N3C(=O)C(C)(C)NC32)n2c1nc1ccccc1c2=O (configuration not stated),Potency,[1],inactive
same,Potency,[2],inactive
COc1cccc(OC)c1-c1cc(C(=O)N[C@@H](CC(C)C)C(=O)O)nn1-c1ccnc2cc(Cl)ccc12,Potency,[1],inactive
same,Potency,[2],inactive
COc1cc(/C=C/C(=O)OCC2OC(OC3(CO)OC(CO)C(O)C3O)C(O)C(O)C2O)ccc1O (configuration not stated),Potency,[1],inactive
same,Potency,[2],inactive
C=CC(C)(C)C12Nc3c(ccc4c3OC(C)(C)C=C4)C1(O)CC1C(=O)N3CCCC3C(=O)N12 (configuration not stated),Potency,[1],inactive
same,Potency,[2],inactive
CC1(C)CCC2(C(=O)O)C(O)CC3(C)C(=CCC4C5(C)CCC(OC6OC(CO)C(O)C(O)C6OC6OC(CO)C(O)C(O)C6OC6OCC(O)(CO)C6O)C(C)(C)C5CCC43C)C2C1 (configuration not stated),outcome,[1],inactive [at 9.29 µM]
same,outcome,[2],inactive [at 9.29 µM]
CC1=C2C(=O)C=C(CO)C2[C@H]2OC(=O)[C@H](C)[C@@H]2[C@@H](OC(=O)Cc2ccc(O)cc2)C1 (some centres not stated),Potency,[1],inactive
same,Potency,[2],inactive
CC(=O)OC12CC(C)C(OC(=O)c3ccccc3)C1/C=C(/C)C(OC(=O)c1ccccc1)CC(=O)C(C)(C)/C=C/C(C)C2=O (configuration not stated),Potency,[1],inactive
same,Potency,[2],inactive
COc1ccc(-c2ccn(CC[C@](C)(C(=O)NO)S(C)(=O)=O)c(=O)c2)c(F)c1,Potency,[1],inactive
same,Potency,[2],inactive
NC(=O)[C@H](Cc1ccccc1)NC(=O)[C@H](CCCN=C(N)N)NC(=O)C12CC3CC(CC(C3)C1)C2,outcome,[1],inactive [at 9.29 µM]
same,outcome,[2],inactive [at 9.29 µM]
CC1(C)C=Cc2c(ccc3c2N=C2C(C)(C)[C@@H]4C[C@]56CCCN5C(=O)[C@@]4(C[C@]23O)NC6=O)O1,Potency,[1],inactive
same,Potency,[2],inactive
CC(C)CC(=O)NCCn1cc(C(=O)O)c(=O)cc1C(O)c1ccccc1 (configuration not stated),Potency,[1],inactive
same,Potency,[2],inactive
CCCCCOC(=O)Nc1nc(=O)n(C2O[C@H](C)[C@@H](O)[C@H]2O)cc1F (some centres not stated),Potency,[1],inactive
same,Potency,[2],inactive
C=CC(C)(O)CC/C=C(\C)C(=O)O[C@@H]1[C@@H](O)[C@H](OC(C)(C=C)CC/C=C(\C)C(=O)O)O[C@H](CO)[C@H]1OC(=O)/C(C)=C/CCC(C)(O)C=C (some centres not stated),Potency,[1],inactive
same,Potency,[2],inactive
C/C(=C\CO)CC/C=C(\C)C(=O)O[C@@H]1O[C@H](CO)[C@@H](O)[C@H](O)[C@H]1O,Potency,[1],inactive
same,Potency,[2],inactive
N#Cc1cccc(-c2nc(-c3cccnc3)no2)c1,Potency,[1],inactive
same,Potency,[2],inactive
C[C@H]1CC[C@@]2(OC1)O[C@H]1CC3C4CC[C@H]5C[C@@H](O[C@@H]6O[C@H](CO)[C@H](O[C@@H]7O[C@H](CO)[C@@H](O)[C@H](O[C@@H]8OC[C@@H](O)[C@H](O)[C@H]8O)[C@H]7O[C@@H]7O[C@H](CO)[C@@H](O)[C@H](O)[C@H]7O)[C@H](O)[C@H]6O)[C@H](O)C[C@]5(C)C4=CC(=O)[C@]3(C)[C@H]1[C@@H]2C (some centres not stated),outcome,[1],inactive [at 9.29 µM]
same,"activity change, negative = cytotoxicity",[2],4.95% [at 9.29 µM]
CCCC/C=C\CCCCCc1cc(=O)c2ccccc2n1C,Potency,[1],inactive
same,Potency,[2],inactive
CC/C=C\[C@H](O)[C@H](O)C1=C(C)C(=O)[C@]2(O1)C(=O)N[C@@](O)(C(=O)c1ccccc1)[C@@H]2O,Potency,[1],inactive
same,Potency,[2],inactive
C/C=C(/C)C(=O)O[C@@H]1C[C@@H](OC(=O)/C(C)=C\C)[C@@]2(C)C3C(=O)C=C(C)C2C3C1(C)C,Potency,[1],inactive
same,Potency,[2],inactive
CC(C)CC(c1c(O)c(C=O)c(O)c(C=O)c1O)C1CCC(C)(O)C2CC(C(C)(C)O)CCC12C (configuration not stated),Potency,[1],inactive
same,Potency,[2],inactive
CC(=O)OC12CC(C)C(O)C1/C=C(/COC1OC(CO)C(O)C(O)C1O)CCC1C(/C=C(\C)C2=O)C1(C)C (configuration not stated),Potency,[1],inactive
same,Potency,[2],inactive
CC1OC(OC2C(OC3C(O[C@H]4CC[C@@]5(C)C(CC[C@]6(C)C5C(=O)CC5=C7CC(C)(C)CC(O)[C@]7(C)CC[C@]56C)C4(C)C)OC(C(=O)O)C(O)C3O)OCC(O)C2O)C(O)C(O)C1O (some centres not stated),outcome,[1],inactive [at 9.29 µM]
same,outcome,[2],inactive [at 9.29 µM]
